# The supplement of paper PMC13380429
# Unmarked numbers belong to inactive results.
# Tested on: Vero E6 infected with SARS-CoV-2
# Assay: inhibition of SARS-CoV-2 cytopathic effect; higher = more antiviral protection, active = above 15
# Details: 833.33 nM; 48 h
row,SMILES,inhibition of SARS-CoV-2 cytopathic effect [%]
1,COc1cccc(Nc2ncnn3ccc(CN4CC[C@@H](N)[C@H](O)C4)c23)c1,-16.4
2,C[N+](C)(C)CCCCCCCCCC[N+](C)(C)C [decamethonium],-3.23
3,Cc1ccnc2c1NC(=O)c1cccnc1N2C1CC1 [nevirapine],0.25
4,CS(=O)(=O)Nc1ccc(-c2coc3cc(OCc4cccc(C(=O)O)c4)ccc3c2=O)cc1,-0.83
5,CCc1nc2ccc(Cl)cn2c1C(=O)NCc1ccc(N2CCC(c3ccc(OC(F)(F)F)cc3)CC2)cc1,0.62
6,C=CC1=C(C(=O)O)N2C(=O)[C@@H](NC(=O)/C(=N\O)c3csc(N)n3)[C@H]2SC1 [cefdinir],-0.24
7,C[N+]12CCCCC1CCC(=C(c1cccs1)c1cccs1)C2 (centres undefined) [tiquizium],-2.14
8,Cc1cc(OCCCS(C)(=O)=O)cc(C)c1-c1cccc(COc2ccc3c(c2)OC[C@H]3CC(=O)O)c1,3.74
9,CCn1cc(C(=O)O)c(=O)c2cc(F)c(N3CCN(C)CC3)cc21 [pefloxacin],-0.06
10,CC(C)C(=O)Nc1ccc([N+](=O)[O-])c(C(F)(F)F)c1 [flutamide],-2.92
11,Cc1ncc([N+](=O)[O-])n1CC(O)CN1CCOCC1 (centres undefined) [morinidazole],-1.22
12,O=c1c2ccccc2[se]n1-c1ccccc1 [Ebselen],1.45
13,CCCc1cc(C(N)=S)ccn1 [protionamide],3.81
14,C#CCOC(=O)C1=CCCN(C)C1 [arecaidine-propargyl-ester],-1.69
15,Cc1c(-c2ccc(O)cc2)n(Cc2ccc(OCCN3CCCCCC3)cc2)c2ccc(O)cc12 [bazedoxifene],-5.76
16,CN(Cc1ccccc1)C(=O)[C@H](Cc1ccc2ccccc2c1)NC(=O)[C@@H]1C[C@@H](O)CN1C(=O)c1cn(C)c2ccccc12,1.69
17,NC1(c2ccc(-c3nc4ccn5c(=O)[nH]nc5c4cc3-c3ccccc3)cc2)CCC1,1.79

row,SMILES,inhibition of SARS-CoV-2 cytopathic effect [%]
1,CN(C)CCCSc1ccccc1NC(=O)/C=C/c1ccccc1 [cinanserin],-4.69
2,c1cc(Cc2cnc[nH]2)ccn1 [immethridine],4.67
3,COc1cc(C(=O)N2CCC(N3CCN(C)CC3)CC2)ccc1Nc1ncc2c(n1)N(C)c1ccccc1C(=O)N2C,1.89
4,CC/C(=C(\c1ccc(O)cc1)c1ccc(OCCN(C)C)cc1)c1ccccc1 [afimoxifene],-0.54
5,COc1cc(N2CCC(N3CCN(C)CC3)CC2)ccc1Nc1ncc(Cl)c(Nc2ccccc2P(C)(C)=O)n1 [brigatinib],-0.42
6,CC#CCOC(=O)c1c(C)nc2sc3c(c2c1N)CCC(O)C3 (centres undefined),-0.32
7,O=C(O)CCC(=O)OC[C@@H](NC(=O)C(Cl)Cl)[C@H](O)c1ccc([N+](=O)[O-])cc1 [chloramphenicol-sodium-succinate],3.18
8,CC(C)[C@H]1CC[C@H](C(=O)N[C@H](Cc2ccccc2)C(=O)O)CC1 [nateglinide],1.09
9,CC(C)(C)c1ccc(S(=O)(=O)/C=C/C#N)cc1,5.32
10,COc1ccc(S(=O)(=O)N2CCCN(S(=O)(=O)c3ccc(OC)c(OC)c3)CC2)cc1OC,-5.53
11,Cc1ccc(-n2sc(=O)n(Cc3ccc(F)cc3)c2=O)cc1,-0.22
12,CCC[C@@H]1C[C@@H](C(=O)N[C@@H]([C@H]2O[C@H](SC)[C@H](O)[C@@H](O)[C@H]2O)[C@@H](C)O)N(C)C1 [lincomycin],-1.24
13,C[N+](C)(C)CCOC(=O)CCC(=O)OCC[N+](C)(C)C [succinylcholine-chloride],0.85
14,CC(=O)SC[C@@H](C)C(=O)N1CCC[C@H]1C(=O)N[C@@H](Cc1ccccc1)C(=O)O [alacepril],-1.33
15,COc1ccc(-c2cnc3c(-c4cccc5ncccc45)cnn3c2)cc1,-0.45
16,Nc1nc(Cl)nc2c1ncn2[C@@H]1O[C@H](CO)[C@@H](O)[C@@H]1F [clofarabine],2.37
17,Cc1cc(N)c2ccccc2[n+]1CCCCCCCCCC[n+]1c(C)cc(N)c2ccccc21 [dequalinium],-2.88
